TNAP act mid DEA – human TNAP activation, intermediate phosphate acceptor; AID 813; 64,000 tested, under 10 active; activation factor at 20 µM; P05186; purified TNAP, CDP-star luminescence, 100 mM DEA, 30 min; hits give high values; scale: 0 levamisole-inhibited, 1 vehicle-only enzyme;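 active = activation factor of at least 2 at 20 µM, relative to controls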
Candida biofilm – kills Candida albicans biofilms. C. albicans biofilm + clotrimazole, Alamar Blue. inhibition, % at 6 µM. 0.14% of 85,000 active. AID 834;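 active = inhibition above 20%; inactive = inhibition below 20%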;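 also: preformed 24 hr biofilms exposed to compound for 48 hr; 0% = biofilm without compound and 100% = blank killed by clotrimazole plus chlorhexidine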
PLAP act – activates human placental alkaline phosphatase | purified PLAP enzyme, luminescent substrate read-out; hits give high values | activation fold at 20 µM | 1.2% of 96,000 active; in the data active = activation fold above about 2
HePTP inh – blocks human HePTP tyrosine phosphatase; P35236; recombinant HePTP phosphatase activity, OD absorbance; inhibition, % at 20 µM; 0.64% of 110,000 active; AID 521; in the data active = inhibition above about 50%;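 also: plate controls were vehicle for no effect and reference inhibitor for full effect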
hDAT+cocaine – changed human dopamine transporter uptake under cocaine IC80 | Q01959 | LLC-PK1 hDAT cells, [14C]-dopamine uptake with cocaine IC80; actives deviate in either direction | B-score at 10 µM | 1.3% of 110,000 active | AID 449768;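 active = Z score or B-score, a plate-position-corrected score, falls beyond the plate's 99.7% confidence bounds, in either direction; inactive = both scores lie inside the 99.7% bounds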;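 also: scored against the spread of the other compound wells on the same plate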
D1 allo mod – D1 dopamine receptor (human) allosteric modulation; HEK293 D1, CRE-luciferase, dopamine EC30 potentiation; actives deviate in either direction; AID 641; B-score at 10 µM; P21728; 5.9% of 58,000 active;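 active = luminescence count or its row- and column-corrected plate score outside the 99.7% band of the plate's sample wells, on either side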
Target sequence (P21728 whole entry, looked up): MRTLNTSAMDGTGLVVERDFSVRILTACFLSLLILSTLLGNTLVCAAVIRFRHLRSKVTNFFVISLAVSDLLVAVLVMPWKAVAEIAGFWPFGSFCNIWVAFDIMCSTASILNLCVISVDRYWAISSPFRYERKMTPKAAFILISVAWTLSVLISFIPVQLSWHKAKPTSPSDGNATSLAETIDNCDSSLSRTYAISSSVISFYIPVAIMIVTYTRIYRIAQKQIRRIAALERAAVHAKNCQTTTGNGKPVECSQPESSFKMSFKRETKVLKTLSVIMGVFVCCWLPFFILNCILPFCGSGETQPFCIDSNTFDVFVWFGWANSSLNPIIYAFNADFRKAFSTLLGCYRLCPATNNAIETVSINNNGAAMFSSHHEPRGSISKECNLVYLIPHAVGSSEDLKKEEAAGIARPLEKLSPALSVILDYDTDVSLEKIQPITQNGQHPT
Numbers without * were called inactive; x = no result given. The full list was thinned out, with hits kept by preference.

SMILES | TNAP act mid DEA | Candida biofilm | PLAP act | HePTP inh | hDAT+cocaine | D1 allo mod
CCOC(=O)c1cc2occc2n1CC(=O)N1CCCc2ccccc21 | 0.9 | 9.2 | 1.6 | 9.3 | -1.04 | 4.18*
Cc1csc(NC(=O)c2cc3c(s2)CCC3)n1 | 0.9 | 4.6 | 0.9 | -11.7 | 1.93 | -5.59*
CCOc1ccccc1C(=O)Nc1sc(C)c(C)c1C#N | x | x | x | 9.5 | x | x
CCCCOc1ccc(/C=N/Nc2cc(OC)ncn2)cc1 | x | x | x | 11.9 | x | x
CC(=O)OC1COC(OC2C(O)C(C)OC(OC3C(OC4CCC5(C)C(CCC6(C)C5CC=C5C7CC(C)(C)CCC7(C(=O)O)CCC56C)C4(C)CO)OCC(O)C3O)C2O)C(O)C1OC(C)=O (stereo not drawn) | x | x | x | x | -10.1* | x
CCC(=O)Nc1sc(C)c(C)c1C(N)=O | x | x | x | -3.6 | x | x
Cc1nc(N2N=C3/C(=C/c4ccc(F)cc4)CCCC3C2c2ccc(F)cc2)sc1C(=O)N(C)C (stereo not drawn) | x | x | 2* | x | x | x
CCOc1ccccc1OCc1nn2c(COc3ccccc3)nnc2s1 | 0.9 | 8.7 | 1.3 | 8.4 | 0.303 | 0.0214
Cn1c(SCC(=O)O)nc2ccccc2c1=O | 1 | 7.7 | 1 | -0.8 | 1.18 | -0.0245
Cn1c(=O)c2cc(S(=O)(=O)NC(C(=O)Nc3cccnc3)c3ccccc3)ccc2n(C)c1=O (stereo not drawn) | 0.9 | 15.2 | 2.6* | 4.1 | 0.0548 | -0.16
CC(C)(C)NC(=O)Nc1ccccc1C(N)=O | 1 | -2.5 | 0.9 | 5.7 | -0.0161 | -4.34*
O=C(c1ccc(Cl)cc1)c1ccc2c(c1)CCCO2 | x | x | x | -4.9 | x | x
CCn1cc(C(=O)O)c(=O)c2cc(F)c(N3CCNCC3)cc21 | 0.9 | 21.9* | x | 2.1 | -0.135 | -0.325
O=C(NCc1ccc2c(c1)OCO2)c1cc2ncc(Br)cn2n1 | 0.9 | 7.2 | 1 | 18.7 | -2.1* | 0.107
Cc1sc2nc(SCC(=O)c3cc(C)n(CC4CCCO4)c3C)n(C(C)C)c(=O)c2c1C (stereo not drawn) | 1 | 7.2 | 1.4 | 3.1 | 2.03 | -2.27*
COc1ccccc1N1CCN(CC(O)COc2c(OC)cccc2OC)CC1 (stereo not drawn) | 0.9 | 6.9 | 1 | 2.7 | -1.26 | -4.63*
O=C(Nc1ccc2nn(-c3ccc(F)cc3)nc2c1)c1cccc(Br)c1 | x | x | x | 57.3* | x | x
N#Cc1sc2nc3c(c(-c4cccnc4)c2c1N)CCC3 | 0.9 | 5.6 | 0.8 | 5.9 | -1.39 | 5.2*
Cc1ccc(C)n1-c1cc(C(=O)O)cc(C(=O)O)c1 | x | x | x | 100.6* | x | x
CCc1ccc(CNc2ccc(O)cc2)cc1 | 0.9 | 4.8 | 1.3 | 3.0 | 2.91* | -0.783
O=C(Oc1ccc(Br)cc1/C=N/NC(=O)c1ccccn1)c1ccc(Br)cc1 | x | x | x | -3.8 | x | x
CCOC(=O)N1CCN(C(c2cccc(OC)c2)c2sc3nc(C)nn3c2O)CC1 (stereo not drawn) | 0.9 | 2.5 | 1.3 | 10.6 | 0.239 | -6.79*
CCc1nc2n[nH]c(N)c2c2c1CCCC2 | 1 | 5.1 | 1.3 | 0.4 | -0.321 | x
CSc1ccccc1NC(=O)CC1Nc2ccccc2NC1=O (stereo not drawn) | x | x | x | 3.0 | x | x
CN(C)/C=C(\C#N)C(=O)Nc1ccc(F)cc1 | x | x | 0.9 | x | -2.24* | x
SMILES | TNAP act mid DEA | Candida biofilm | PLAP act | HePTP inh | hDAT+cocaine | D1 allo mod
Cc1nc(-c2cccc(NC(=O)c3cccs3)c2)cs1 | x | 4.5 | x | x | 3.22* | x
CCCc1nnc(NC(=O)c2ccncc2)s1 | 1 | 8.3 | 0.8 | 6.7 | -0.941 | -0.426
O=C1N=c2ccc([N+](=O)[O-])cc2=C1c1sc(NS(=O)(=O)c2ccccc2)nc1O | x | x | x | 8.0 | x | x
O=C(Nc1ccccc1F)NC1CCN(Cc2nnnn2Cc2ccc(F)cc2)CC1 | 1 | x | 1.1 | -2.9 | 0.229 | -0.0262
COc1ccc(-c2n[nH]c3c2C(c2ccc(OC)c(OC)c2)N(c2ccccc2)C3=O)cc1 (stereo not drawn) | x | -4.9 | 2.4* | x | 0.678 | x
Cc1cc(C)c2c(c1)=C(c1sc(=S)[nH]c1O)C(=O)N=2 | x | x | x | 3.0 | x | x
COc1ccc(CCNCCCc2ccccc2)cc1OC | x | x | x | 0.5 | x | x
COc1ccc(/C=C2/SC(=S)NC2=O)cc1OCc1ccc([N+](=O)[O-])cc1 | x | x | x | 23.8 | x | x
O=C(O)CCC(=O)N1CCc2cc(S(=O)(=O)NC3CCCc4ccccc43)ccc21 (stereo not drawn) | 1 | 5.1 | 1.2 | 8.9 | -0.554 | 0.804
Cc1ccc(-n2ncc3c(NCc4ccccn4)ncnc32)c(C)c1 | 1 | 3.6 | 2* | 5.9 | 1.63 | 0.0442
CCOC(=O)c1[nH]nc(-c2c(O)cc(C)cc2O)c1-c1csc(C)n1 | 1 | 6.3 | 2.1* | -10.5 | 0.62 | -1.73
O=C(c1cccs1)c1coc2ccc(O)c(CN(CCO)CCO)c12 | x | 6.0 | 2.4* | x | -1.18 | x
O=C(NCCCn1ccnc1)C(=O)NCc1ccccc1 | x | 7.2 | x | x | -0.314 | x
O=C(NC1CC1)C1CCN(Cc2cnn(-c3ccccc3)c2-n2cccc2)CC1 | x | -3.0 | 2* | x | -0.551 | x
COCCn1c(C)cc(C(=O)COC(=O)C23CC4CC(CC(O)(C4)C2)C3)c1C | 0.9 | 8.1 | 1.2 | 12.6 | -0.0379 | -4.62*
COc1cccc(CN2CCN(C(=O)c3cccc(OC)c3OC)CC2)c1 | x | x | x | -10.9 | x | x
Cc1nc(NC(=O)c2cc3c(s2)CCCCC3)sc1C(=O)N(C)C | 1 | 7.6 | 1 | -7.7 | 2.32* | -0.466
Nc1nc(-c2ccc(F)cc2)cc(C(F)(F)F)n1 | x | 0.5 | 0.7 | x | -0.0914 | x
COc1cccc(N2C(=O)/C(=C/C(C)=C/c3ccccc3)SC2=S)c1 | x | x | x | -17.0 | x | x
Cc1ccc(-n2c(SCC(=O)NCc3cccs3)nnc2-c2ccoc2C)cc1 | 0.9 | 0.8 | 1.5 | 7.9 | 2.56* | -0.0606
O=C(NCc1ccco1)C1C2C3CCC(C3)C12 (stereo not drawn) | x | x | x | -1.2 | x | x
CCc1nnc(NC(=O)c2ccc(S(=O)(=O)N3CCCc4ccccc43)cc2)o1 | x | 3.9 | 2.1* | x | 0.288 | x
Cc1ccc(C)n1-c1ccc(C(=O)O)c(Cl)c1 | x | x | x | 102.4* | x | x
Cn1cc(S(=O)(=O)N2CCN(C(=O)c3ccco3)CC2)c(=O)n(C)c1=O | 1 | 20.1* | 1 | -10.3 | 0.397 | -0.439
Cn1c(=O)[nH]c(=O)c2c1nc(Sc1nc3ccccc3s1)n2Cc1ccccc1 | 0.9 | -1.3 | 1.2 | -1.4 | 1.21 | 3.96*
CCc1ccccc1NC(=O)c1ccc(Cl)c([N+](=O)[O-])c1 | x | x | x | -19.4 | x | x
CN(C)c1ccc(/C=N/n2ncc3ccccc32)cc1 | 1 | 8.5 | 1 | 0.0 | 0.917 | -3.44*
O=C(CSc1nnc2ccccn12)Nc1ccccc1C(=O)NC1CC1 | 0.9 | x | 1 | 6.8 | 0.323 | x
O=c1c(=N/Nc2ccccc2)/c(=N\Nc2ccccc2)c2ccccc12 | x | x | x | 0.3 | x | x
COc1ccc(-c2nnc(CSc3nc4ccccc4c(=O)n3C)o2)cc1OC | 0.9 | 6.4 | 1.4 | 4.9 | 1.45 | 8.47*
